# Measurements from publication PMC7862700, “An all-to-all approach to the identification of sequence-specific readers for epigenetic DNA modifications on cytosine”.
# How the values were obtained:
# Test in all cases: DAPPL (digital affinity profiling via proximity ligation, sequencing); 10 mM Tris-HCl pH 7.5, 50 mM NaCl, 1 mM DTT, 4% glycerol, room temperature, 30 min; GST-TFs on glutathione beads, 16-mer random dsDNA library, 0.1% formaldehyde crosslink after washing; high values mean tight binding
# FEV = target: T1, FEV (Homo sapiens, UniProt Q99581 1-238); details: protein: recombinant; tags: N-terminal GST; dsDNA, one strand shown
# T1 sequence: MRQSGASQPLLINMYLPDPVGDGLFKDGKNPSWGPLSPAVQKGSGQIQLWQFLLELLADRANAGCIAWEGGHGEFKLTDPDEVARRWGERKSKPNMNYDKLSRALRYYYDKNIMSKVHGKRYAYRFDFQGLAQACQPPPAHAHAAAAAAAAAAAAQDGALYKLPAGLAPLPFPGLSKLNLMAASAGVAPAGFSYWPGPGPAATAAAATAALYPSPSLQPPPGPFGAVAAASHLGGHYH
# In short: (§1)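 Binding signal is each hexamer's read frequency for a factor divided by its frequency in the tag-only sample. The factors were GST-fused human transcription factors from yeast, captured on glutathione beads, DNA-barcoded and pooled with that sample. Pools were incubated with 200 nmole of a random double-stranded 16-mer DNA library in Tris/NaCl/DTT/glycerol buffer at room temperature for 30 min, then washed, crosslinked with 0.1% formaldehyde, proximity-ligated with BsaI/T4 ligase (1 h, 37 °C), PCR-amplified and sequenced on an Illumina NextSeq500.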
# ETV5 = ETV5 (Homo sapiens, UniProt P41161 1-510); details: protein: recombinant; tags: N-terminal GST; dsDNA, one strand shown
# ETV5, sequence (P41161 whole entry): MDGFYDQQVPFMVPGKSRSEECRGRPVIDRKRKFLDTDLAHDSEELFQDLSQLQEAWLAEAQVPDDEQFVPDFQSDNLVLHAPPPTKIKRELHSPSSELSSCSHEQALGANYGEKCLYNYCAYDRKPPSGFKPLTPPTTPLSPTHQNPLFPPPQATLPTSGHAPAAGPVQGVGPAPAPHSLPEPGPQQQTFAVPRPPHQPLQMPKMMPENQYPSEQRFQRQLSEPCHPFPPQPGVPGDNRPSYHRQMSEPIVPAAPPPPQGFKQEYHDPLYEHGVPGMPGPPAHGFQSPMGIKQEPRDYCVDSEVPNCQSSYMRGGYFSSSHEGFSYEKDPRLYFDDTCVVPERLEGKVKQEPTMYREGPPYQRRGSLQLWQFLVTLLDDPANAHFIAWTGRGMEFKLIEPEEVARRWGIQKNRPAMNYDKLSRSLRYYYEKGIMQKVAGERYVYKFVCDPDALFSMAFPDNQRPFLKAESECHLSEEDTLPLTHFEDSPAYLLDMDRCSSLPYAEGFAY
# In short: as §1
# HSF1 = HSF1 (Homo sapiens, UniProt Q00613 1-529); details: protein: recombinant; tags: N-terminal GST; chain copies: 3; dsDNA, one strand shown
# HSF1, sequence (Q00613 whole entry): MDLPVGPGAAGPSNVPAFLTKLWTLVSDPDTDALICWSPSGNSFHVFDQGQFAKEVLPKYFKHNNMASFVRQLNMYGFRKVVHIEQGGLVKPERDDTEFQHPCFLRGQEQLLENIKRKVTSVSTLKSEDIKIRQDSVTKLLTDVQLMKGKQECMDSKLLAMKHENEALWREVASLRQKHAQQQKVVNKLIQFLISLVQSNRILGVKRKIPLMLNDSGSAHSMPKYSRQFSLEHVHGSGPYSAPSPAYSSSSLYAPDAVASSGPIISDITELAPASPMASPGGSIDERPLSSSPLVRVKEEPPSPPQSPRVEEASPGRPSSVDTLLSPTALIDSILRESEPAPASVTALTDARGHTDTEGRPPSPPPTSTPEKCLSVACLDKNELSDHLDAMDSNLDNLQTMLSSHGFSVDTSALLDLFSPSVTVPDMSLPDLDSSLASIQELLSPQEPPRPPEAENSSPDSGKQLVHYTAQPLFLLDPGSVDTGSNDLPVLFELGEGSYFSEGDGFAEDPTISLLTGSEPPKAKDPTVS
# In short: as §1
# SPIC = target: T2, SPIC (Homo sapiens, UniProt Q8N5J4 1-248); details: protein: recombinant; tags: N-terminal GST; dsDNA, one strand shown
# T2 sequence: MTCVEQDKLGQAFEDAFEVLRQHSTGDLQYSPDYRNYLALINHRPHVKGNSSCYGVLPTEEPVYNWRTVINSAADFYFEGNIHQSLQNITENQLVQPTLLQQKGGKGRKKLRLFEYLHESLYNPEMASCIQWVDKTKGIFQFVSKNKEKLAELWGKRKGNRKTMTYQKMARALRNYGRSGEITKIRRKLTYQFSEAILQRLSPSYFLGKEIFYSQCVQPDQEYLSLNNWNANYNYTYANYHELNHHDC
# In short: as §1
# ELF4 = ELF4 (Homo sapiens, UniProt Q99607 1-663); details: protein: recombinant; tags: N-terminal GST; dsDNA, one strand shown
# ELF4, sequence (Q99607 whole entry): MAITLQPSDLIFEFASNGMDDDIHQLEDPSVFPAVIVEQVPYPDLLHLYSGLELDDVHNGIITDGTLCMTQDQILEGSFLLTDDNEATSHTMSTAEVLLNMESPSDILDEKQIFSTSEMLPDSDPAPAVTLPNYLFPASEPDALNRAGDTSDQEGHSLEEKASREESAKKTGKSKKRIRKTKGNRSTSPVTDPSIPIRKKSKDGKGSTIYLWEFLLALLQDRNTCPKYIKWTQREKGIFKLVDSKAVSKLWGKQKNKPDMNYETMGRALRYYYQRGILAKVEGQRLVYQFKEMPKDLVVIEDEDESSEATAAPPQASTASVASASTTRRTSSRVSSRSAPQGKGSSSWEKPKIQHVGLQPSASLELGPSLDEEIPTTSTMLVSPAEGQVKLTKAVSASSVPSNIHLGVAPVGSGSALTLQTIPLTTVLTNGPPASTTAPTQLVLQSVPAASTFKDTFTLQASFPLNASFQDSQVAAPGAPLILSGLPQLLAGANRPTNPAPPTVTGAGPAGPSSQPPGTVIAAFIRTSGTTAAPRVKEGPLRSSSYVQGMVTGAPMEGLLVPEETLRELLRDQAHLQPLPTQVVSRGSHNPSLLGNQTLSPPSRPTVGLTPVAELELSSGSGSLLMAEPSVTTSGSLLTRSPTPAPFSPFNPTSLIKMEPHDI
# In short: as §1
# ELK4 = target: T3, ELK4 (Homo sapiens, UniProt P28324-2 1-405); details: protein: recombinant; tags: N-terminal GST; dsDNA, one strand shown
# T3 sequence: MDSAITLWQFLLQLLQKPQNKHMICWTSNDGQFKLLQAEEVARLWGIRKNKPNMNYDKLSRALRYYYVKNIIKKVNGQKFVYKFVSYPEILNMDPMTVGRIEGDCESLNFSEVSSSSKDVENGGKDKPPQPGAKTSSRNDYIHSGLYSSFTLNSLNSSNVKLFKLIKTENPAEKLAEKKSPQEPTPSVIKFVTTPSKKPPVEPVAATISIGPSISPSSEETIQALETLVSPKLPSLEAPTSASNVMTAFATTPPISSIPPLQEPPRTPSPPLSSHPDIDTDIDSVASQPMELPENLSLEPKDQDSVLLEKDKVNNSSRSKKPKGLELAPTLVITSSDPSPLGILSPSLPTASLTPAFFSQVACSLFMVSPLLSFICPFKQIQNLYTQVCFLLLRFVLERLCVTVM
# In short: as §1
# ETV2 = target: T4, ETV2 (Homo sapiens, UniProt O00321 1-342); details: protein: recombinant; tags: N-terminal GST; dsDNA, one strand shown
# T4 sequence: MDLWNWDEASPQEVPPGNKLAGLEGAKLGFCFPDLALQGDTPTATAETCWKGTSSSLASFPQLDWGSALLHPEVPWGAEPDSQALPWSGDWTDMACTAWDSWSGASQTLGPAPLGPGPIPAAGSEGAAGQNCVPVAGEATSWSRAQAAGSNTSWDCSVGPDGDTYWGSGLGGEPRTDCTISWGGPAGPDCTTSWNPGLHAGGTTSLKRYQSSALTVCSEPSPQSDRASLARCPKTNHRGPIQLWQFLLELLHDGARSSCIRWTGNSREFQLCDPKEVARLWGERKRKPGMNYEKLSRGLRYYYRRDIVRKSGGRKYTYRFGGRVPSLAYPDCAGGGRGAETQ
# In short: as §1
# ELF3 = target: T5, ELF3 (Homo sapiens, UniProt P78545 1-371); details: protein: recombinant; tags: N-terminal GST; dsDNA, one strand shown
# T5 sequence: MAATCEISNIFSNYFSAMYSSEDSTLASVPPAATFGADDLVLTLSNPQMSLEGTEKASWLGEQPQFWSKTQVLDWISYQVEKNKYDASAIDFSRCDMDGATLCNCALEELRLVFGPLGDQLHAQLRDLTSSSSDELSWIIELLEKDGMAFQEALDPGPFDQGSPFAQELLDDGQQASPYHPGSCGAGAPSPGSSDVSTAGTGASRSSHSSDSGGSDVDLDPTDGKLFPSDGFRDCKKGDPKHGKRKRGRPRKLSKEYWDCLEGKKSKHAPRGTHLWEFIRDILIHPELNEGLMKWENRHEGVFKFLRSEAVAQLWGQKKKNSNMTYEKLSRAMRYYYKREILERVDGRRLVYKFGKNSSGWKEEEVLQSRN
# In short: as §1
# CRX = CRX (Homo sapiens, UniProt O43186 1-299); details: protein: recombinant; tags: N-terminal GST; dsDNA, one strand shown
# CRX, sequence (O43186 whole entry): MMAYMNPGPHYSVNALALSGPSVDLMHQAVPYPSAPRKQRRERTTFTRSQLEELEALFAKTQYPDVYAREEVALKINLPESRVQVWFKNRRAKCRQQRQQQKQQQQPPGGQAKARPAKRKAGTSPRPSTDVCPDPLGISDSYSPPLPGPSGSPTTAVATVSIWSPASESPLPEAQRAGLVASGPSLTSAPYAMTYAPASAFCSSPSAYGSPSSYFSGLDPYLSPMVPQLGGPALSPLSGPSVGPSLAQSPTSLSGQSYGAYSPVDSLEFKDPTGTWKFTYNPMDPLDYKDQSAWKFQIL
# In short: as §1
# ETV1 = ETV1 (Homo sapiens, UniProt P50549 1-477); details: protein: recombinant; tags: N-terminal GST; dsDNA, one strand shown
# ETV1, sequence (P50549 whole entry): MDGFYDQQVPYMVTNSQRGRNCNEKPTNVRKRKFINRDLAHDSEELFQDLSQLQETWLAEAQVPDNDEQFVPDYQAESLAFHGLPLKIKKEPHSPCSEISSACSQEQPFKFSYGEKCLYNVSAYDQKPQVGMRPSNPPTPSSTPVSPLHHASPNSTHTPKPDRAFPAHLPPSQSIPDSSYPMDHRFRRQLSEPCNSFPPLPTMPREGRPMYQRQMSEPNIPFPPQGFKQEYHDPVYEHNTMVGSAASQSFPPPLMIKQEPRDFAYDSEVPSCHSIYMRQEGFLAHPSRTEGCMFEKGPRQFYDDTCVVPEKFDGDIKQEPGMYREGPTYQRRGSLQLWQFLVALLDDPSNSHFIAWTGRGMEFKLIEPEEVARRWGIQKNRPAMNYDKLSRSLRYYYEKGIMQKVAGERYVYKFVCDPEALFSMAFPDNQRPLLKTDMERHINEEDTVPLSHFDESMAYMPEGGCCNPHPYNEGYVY
# In short: as §1
# ERF = target: T6, ERF (Homo sapiens, UniProt P50548 1-548); details: protein: recombinant; tags: N-terminal GST; dsDNA, one strand shown
# T6 sequence: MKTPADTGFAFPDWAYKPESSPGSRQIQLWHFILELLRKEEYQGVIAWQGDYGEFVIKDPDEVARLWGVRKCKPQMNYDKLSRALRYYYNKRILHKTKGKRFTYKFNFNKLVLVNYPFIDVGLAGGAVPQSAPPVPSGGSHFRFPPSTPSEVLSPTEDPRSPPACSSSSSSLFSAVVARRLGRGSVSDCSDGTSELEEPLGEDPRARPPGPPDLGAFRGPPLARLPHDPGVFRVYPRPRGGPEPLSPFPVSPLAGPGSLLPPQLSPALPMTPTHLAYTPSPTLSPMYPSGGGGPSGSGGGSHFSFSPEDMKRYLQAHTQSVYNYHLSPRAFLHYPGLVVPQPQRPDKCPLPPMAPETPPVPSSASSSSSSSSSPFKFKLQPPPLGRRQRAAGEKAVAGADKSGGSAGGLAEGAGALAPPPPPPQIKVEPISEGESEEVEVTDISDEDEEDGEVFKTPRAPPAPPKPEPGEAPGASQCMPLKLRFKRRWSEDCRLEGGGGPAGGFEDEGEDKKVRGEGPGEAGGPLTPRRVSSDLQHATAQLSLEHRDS
# In short: as §1
# ETV3L = target: T7, ETV3L (Homo sapiens, UniProt Q6ZN32 1-361); details: protein: recombinant; tags: N-terminal GST; dsDNA, one strand shown
# T7 sequence: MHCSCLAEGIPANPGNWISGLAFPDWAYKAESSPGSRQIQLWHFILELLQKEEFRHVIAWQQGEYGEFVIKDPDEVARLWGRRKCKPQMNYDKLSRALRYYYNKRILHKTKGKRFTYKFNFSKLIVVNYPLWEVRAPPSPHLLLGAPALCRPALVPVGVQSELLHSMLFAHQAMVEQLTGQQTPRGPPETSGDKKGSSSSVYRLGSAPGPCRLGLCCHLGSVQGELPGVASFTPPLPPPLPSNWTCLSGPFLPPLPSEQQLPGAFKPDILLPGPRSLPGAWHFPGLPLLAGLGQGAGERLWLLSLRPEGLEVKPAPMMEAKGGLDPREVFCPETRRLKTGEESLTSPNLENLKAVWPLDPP
# In short: as §1
# ETS2 = target: T8, ETS2 (Homo sapiens, UniProt P15036 1-469); details: protein: recombinant; tags: N-terminal GST; dsDNA, one strand shown
# T8 sequence: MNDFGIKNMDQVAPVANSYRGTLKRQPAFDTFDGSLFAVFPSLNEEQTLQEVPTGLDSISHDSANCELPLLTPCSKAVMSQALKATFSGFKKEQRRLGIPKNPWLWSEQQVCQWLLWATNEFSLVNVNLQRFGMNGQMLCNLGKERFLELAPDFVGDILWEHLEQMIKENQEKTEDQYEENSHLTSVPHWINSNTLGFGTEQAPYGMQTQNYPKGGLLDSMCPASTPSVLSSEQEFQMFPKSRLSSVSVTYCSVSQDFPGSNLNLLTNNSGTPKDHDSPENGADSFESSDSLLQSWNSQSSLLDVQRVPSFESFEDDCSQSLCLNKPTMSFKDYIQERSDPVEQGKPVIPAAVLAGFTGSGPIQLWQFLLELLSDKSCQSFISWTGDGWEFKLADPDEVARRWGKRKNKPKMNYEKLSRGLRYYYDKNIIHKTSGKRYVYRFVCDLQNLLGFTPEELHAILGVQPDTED
# In short: as §1
# SPDEF = target: T9, SPDEF (Homo sapiens, UniProt O95238 1-335); details: protein: recombinant; tags: N-terminal GST; dsDNA, one strand shown
# T9 sequence: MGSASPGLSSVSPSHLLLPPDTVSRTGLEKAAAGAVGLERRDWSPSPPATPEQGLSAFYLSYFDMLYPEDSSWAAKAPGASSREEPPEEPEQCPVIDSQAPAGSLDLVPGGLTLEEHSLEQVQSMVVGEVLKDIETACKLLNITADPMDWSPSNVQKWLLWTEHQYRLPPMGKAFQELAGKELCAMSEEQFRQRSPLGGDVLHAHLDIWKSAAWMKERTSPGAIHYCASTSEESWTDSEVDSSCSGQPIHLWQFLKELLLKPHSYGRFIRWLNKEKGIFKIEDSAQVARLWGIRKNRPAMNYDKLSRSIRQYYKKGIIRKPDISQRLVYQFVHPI
# In short: as §1
# ETV7 = target: T10, ETV7 (Homo sapiens, UniProt Q9Y603 1-341); details: protein: recombinant; tags: N-terminal GST; dsDNA, one strand shown
# T10 sequence: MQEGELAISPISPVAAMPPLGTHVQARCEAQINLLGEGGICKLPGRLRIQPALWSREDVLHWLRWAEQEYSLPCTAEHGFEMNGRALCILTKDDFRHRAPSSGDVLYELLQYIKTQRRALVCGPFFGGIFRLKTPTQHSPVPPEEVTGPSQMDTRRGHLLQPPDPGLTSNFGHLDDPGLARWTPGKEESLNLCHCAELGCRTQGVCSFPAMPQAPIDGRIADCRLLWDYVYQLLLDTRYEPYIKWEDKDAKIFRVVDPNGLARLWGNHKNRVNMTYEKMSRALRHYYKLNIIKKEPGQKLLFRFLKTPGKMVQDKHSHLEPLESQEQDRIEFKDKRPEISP
# In short: as §1
# ELF5 = target: T11, ELF5 (Homo sapiens, UniProt Q9UKW6-2 1-255); details: protein: recombinant; tags: N-terminal GST; dsDNA, one strand shown
# T11 sequence: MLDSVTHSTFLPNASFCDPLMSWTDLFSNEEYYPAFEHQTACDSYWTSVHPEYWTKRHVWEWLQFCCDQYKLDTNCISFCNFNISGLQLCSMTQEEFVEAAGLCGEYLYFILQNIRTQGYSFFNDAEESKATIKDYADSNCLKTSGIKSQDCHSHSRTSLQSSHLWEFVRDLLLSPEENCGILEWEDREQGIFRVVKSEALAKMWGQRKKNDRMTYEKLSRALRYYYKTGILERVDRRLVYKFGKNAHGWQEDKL
# In short: as §1
# ETV3 = target: T12, ETV3 (Homo sapiens, UniProt P41162-2 1-143); details: protein: recombinant; tags: N-terminal GST; dsDNA, one strand shown
# T12 sequence: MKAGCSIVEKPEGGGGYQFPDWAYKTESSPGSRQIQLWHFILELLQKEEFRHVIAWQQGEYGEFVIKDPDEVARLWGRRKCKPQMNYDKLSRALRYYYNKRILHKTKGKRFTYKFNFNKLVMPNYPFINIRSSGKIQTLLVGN
# In short: as §1
# ETV6 = ETV6 (Homo sapiens, UniProt P41212 1-452); details: protein: recombinant; tags: N-terminal GST; dsDNA, one strand shown
# ETV6, sequence (P41212 whole entry): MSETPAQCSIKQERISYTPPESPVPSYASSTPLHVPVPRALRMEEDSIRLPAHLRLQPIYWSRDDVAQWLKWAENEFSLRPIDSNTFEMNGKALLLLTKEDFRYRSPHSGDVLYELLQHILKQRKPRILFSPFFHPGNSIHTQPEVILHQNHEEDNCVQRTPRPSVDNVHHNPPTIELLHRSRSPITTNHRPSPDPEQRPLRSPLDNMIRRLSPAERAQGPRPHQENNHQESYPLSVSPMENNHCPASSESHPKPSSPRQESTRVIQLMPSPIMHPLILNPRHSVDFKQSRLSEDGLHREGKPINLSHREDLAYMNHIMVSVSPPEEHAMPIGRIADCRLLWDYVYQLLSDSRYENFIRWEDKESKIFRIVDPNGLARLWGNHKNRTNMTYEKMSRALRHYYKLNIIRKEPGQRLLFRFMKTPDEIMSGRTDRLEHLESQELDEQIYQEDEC
# In short: as §1
sequence,measurement,setting,value
TTTTCG,binding signal,FEV,"1.23 fold enrichment (6-mer frequency, TF over GST control)"
same,binding signal,ETV5,"1.27 fold enrichment (6-mer frequency, TF over GST control)"
same,binding signal,HSF1,"1.53 fold enrichment (6-mer frequency, TF over GST control)"
same,binding signal,SPIC,"1.11 fold enrichment (6-mer frequency, TF over GST control)"
same,binding signal,ELF4,"1.29 fold enrichment (6-mer frequency, TF over GST control)"
same,binding signal,ELK4,"1.08 fold enrichment (6-mer frequency, TF over GST control)"
same,binding signal,ETV2,"1.33 fold enrichment (6-mer frequency, TF over GST control)"
same,binding signal,ELF3,"1.11 fold enrichment (6-mer frequency, TF over GST control)"
same,binding signal,CRX,"1.28 fold enrichment (6-mer frequency, TF over GST control)"
same,binding signal,ETV1,"1.2 fold enrichment (6-mer frequency, TF over GST control)"
same,binding signal,ERF,"1.25 fold enrichment (6-mer frequency, TF over GST control)"
same,binding signal,ETV3L,"1.41 fold enrichment (6-mer frequency, TF over GST control)"
same,binding signal,ETS2,"1.26 fold enrichment (6-mer frequency, TF over GST control)"
same,binding signal,SPDEF,"1.16 fold enrichment (6-mer frequency, TF over GST control)"
same,binding signal,ETV7,"1.2 fold enrichment (6-mer frequency, TF over GST control)"
same,binding signal,ELF5,"1.3 fold enrichment (6-mer frequency, TF over GST control)"
same,binding signal,ETV3,"1.25 fold enrichment (6-mer frequency, TF over GST control)"
same,binding signal,ETV6,"1.09 fold enrichment (6-mer frequency, TF over GST control)"
